PubChem BioAssay (NCI)
The panel holds about 79,000 compounds, 15% with a hit somewhere; the sample as a whole holds those more often. Activity calls are given as the source filed them. Cut-off read from the data, not from the text of the source: active = growth inhibition above about 70%; inactive = the rest.

Test: NCI Yeast Anticancer Drug Screen. Data for the mlh1 strain (AID 171);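 note: 0% = growth of vehicle-treated control cultures of the same strain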
Conditions: S. cerevisiae mlh1 strain growth inhibition, hits give high values
Description: Growth inhibition of yeast strains with defined genetic alterations is measured as a screen for potential anti-cancer activity. Selected strains with alterations in DNA damage repair or cell cycle control were exposed to compounds and growth inhibition was measured relative to vehicle treated controls. The strain used in this assay is mlh1

Measured: growth inhibition

c1ccc2c(c1)Oc1cccc3cccc-2c13
inactive: at 1.2 µM 7% | at 3.7 µM 15% | at 11.0 µM 14% | at 33.0 µM 31% | at 100.0 µM 52%

Brc1ccc(-c2cc3c(cc2C2SCCS2)OCO3)cc1
inactive: at 1.2 µM -24% | at 3.7 µM -23% | at 11.0 µM -28% | at 33.0 µM 18% | at 100.0 µM 63%

O=C(CCCN1CCC2(CC1)CC(=O)N(N1CCCCCC1)C2=O)c1ccc(F)cc1
inactive: at 1.2 µM 25% | at 3.7 µM 30% | at 11.0 µM 41% | at 33.0 µM 52% | at 100.0 µM 63%

N#C/C(=C\c1cccc(OCc2ccccc2)c1)c1ccc([N+](=O)[O-])cc1
inactive: at 1.2 µM -44% | at 3.7 µM -41% | at 11.0 µM -51% | at 33.0 µM -64% | at 100.0 µM -72%

CCCCCCCCCCCC1=C(O)C(=O)C=C(O)C1=O
active: at 33.0 µM 93% | at 100.0 µM 91%
inactive: at 1.2 µM -12% | at 3.7 µM -9% | at 11.0 µM 37%

CCOc1ccc2c(c1)c(CC(=O)O)cn2C
active: at 100.0 µM 75%
inactive: at 1.2 µM 5% | at 3.7 µM -4% | at 11.0 µM 13% | at 33.0 µM 42%

CC(C)/C(Cl)=N\OC(=O)Nc1ccc(F)cc1
inactive: at 1.2 µM 1% | at 3.7 µM 2% | at 11.0 µM 6% | at 33.0 µM 62%
active: at 100.0 µM 98%

COC(=O)c1ccc(NCC2=CC(=O)C=CC2=O)cc1O
active: at 11.0 µM 90% | at 33.0 µM 98% | at 100.0 µM 94%
inactive: at 1.2 µM 17% | at 3.7 µM 51%
